tim10-1 inh = growth inhibitors of tim10-1 mutant yeast, primary screen, luminescence, uHTS; S. cerevisiae tim10-1 ts strain growth, BacTiter-Glo, 24 h; inhibition, % at 20 µM; 330,000 compounds, 2.2% hits; AID 463190, 2010;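 active means inhibition of at least 40%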;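 further: mutant grown at 25 °C; 0% = DMSO wells with yeast and 100% = wells holding no yeast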
Calb FLC = C. albicans growth inhibition with fluconazole, primary screen, CaCi-2 strain, Alamar Blue fluorescence. C. albicans CaCi-2 (fluconazole-resistant clinical isolate) + fluconazole, 48 h. growth inhibition, % (test concentration not listed). 300,000 compounds, 0.57% hits;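 active means growth inhibition above about 58% in most replicates, limit read from the data, passing the limit was not always enough; inconclusive means exactly half the replicates above a set limit; inactive means most replicates below a set limit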;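 further: all wells also contain fluconazole at 8 µg/ml as a sub-toxic cotreatment; 0% = median of DMSO wells and 100% = median of geldanamycin control wells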
TIM10 inh = growth inhibitors of isogenic TIM10 control yeast, primary screen, counter-screen for tim10-1 yeast inhibitor project, luminescence, uHTS. 330,000 compounds, 1.4% hits. inhibition, % at 10 µM. AID 463195, 2010. S. cerevisiae TIM10 strain growth, BacTiter-Glo luminescence, 24 h;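 active means inhibition of 40% or more at the single tested concentration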;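 further: wild-type TIM10 isogenic control strain grown at permissive 25 °C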
SKKanGAS inh = S. pyogenes SKKanGAS growth inhibitors in kanamycin, primary screen, streptokinase expression inhibitor project, SKKanGAS strain, BacTiter-Glo luminescence. AID 1662, 2009. inhibition, % at 7.5 µM. 300,000 compounds, 1.3% hits. 6 h;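 active means mean replicate score, as percent of positive control median, at least 50; inconclusive means mean below 50 but one replicate at or above 50; inactive means mean and every replicate below 50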;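 further: strain carries kanamycin resistance gene driven by streptokinase promoter and grows in 40 µg/ml kanamycin; loss of luminescence reflects streptokinase promoter inhibition or plain growth inhibition; 0% = median of DMSO wells and 100% = positive control at its reference dose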
tim23-1 inh = growth inhibitors of tim23-1 mutant yeast, primary screen, luminescence, uHTS; S. cerevisiae tim23-1 growth, BacTiter-Glo luminescence, 24 h; inhibition, % at 20 µM; 330,000 compounds, 1.3% hits; AID 463212, 2010;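 active means growth inhibition of the mutant yeast at or above 50%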;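 further: temperature-sensitive mutant grown at 25 °C; plate controls were DMSO-treated mutant yeast for no effect and medium wells lacking yeast for full effect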
PfHsp90 set2 = growth inhibition of PfHsp90-expressing yeast, primary screen, antimalarial PfHsp90 inhibitor project, S. cerevisiae, BacTiter-Glo luminescence, single point, set 2 | BacTiter-Glo ATP, 48 h; yeast lacking PDR1 and PDR3 efflux regulators | 310,000 compounds, 0.32% hits | inhibition, % at 9.4 µM;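 active means every replicate shows inhibition above about 80%, whatever the replicate mean, limit read from the data; inconclusive means mean inhibition reaches the set limit but some replicate falls short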;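 further: 0% = DMSO neutral controls and 100% = 20 µM radicicol positive controls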
tim10-1 conf = growth inhibitors of tim10-1 mutant yeast, confirmation, single concentration, luminescence, S. cerevisiae; S. cerevisiae tim10-1 ts strain growth, BacTiter-Glo, 24 h; shares compounds with tim10-1 inh; 7,400 compounds, 56% hits; inhibition, % at 20 µM; AID 463213, 2010;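 active means inhibition of yeast growth at or above a set limit in either of two repeat tests at 20 µM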;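 further: tim10-1 mutant grown at permissive 25 °C to find synthetic lethal compounds; 0% = DMSO yeast wells and 100% = medium wells without yeast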
An asterisk follows results filed as active; ? = inconclusive; / = no result given. Hits are enriched below; roughly 4.7% of the tested compounds scored in any of these assays.

SMILES	tim10-1 inh	Calb FLC	TIM10 inh	SKKanGAS inh	tim23-1 inh	PfHsp90 set2	tim10-1 conf
CCCCn1c(O)c(N=Nc2ccccc2O)c2ccccc21	23	/	21	/	21	3	/
Clc1ccccc1CN1CCC(Cc2ccccc2)CC1	-33	-13	-24	-8	-18	33	/
CCCOc1cccc(-c2cc(-c3n[nH]c(=S)n3CC)c3ccccc3n2)c1	43*	4	39	18	38	-3	32*
COc1ccc(-n2ncc3c2CC(C)(C)CC3NC(=O)c2oc(C)cc2C)cc1 (stereo not given)	44*	2	14	1	36	-29	11
COc1ccc(Cn2c(/C=C/c3ccccc3)nc3ccccc32)cc1	46*	0	34	14	36	/	24
COc1ccc(NC(=O)c2ccco2)cc1NC(=O)c1cccc(F)c1	-40	14	7	-7	-10	-4	/
Cc1cc(C)c2nc(N(CCN(C)C)C(=O)c3ccc(S(=O)(=O)N(C)CC4CCCO4)cc3)sc2c1 (stereo not given)	42*	2	15	2	22	-28	3
Oc1ccccc1/C=N/Nc1nccnc1Cl	55*	97*	28	19	28	/	20
O=C(O)c1ccc2c(c1)C(=O)N(CCc1c[nH]c3ccccc13)C2=O	98*	2	11	6	8	9	-11
Cc1nn(-c2nnc(NC3CCCCC3)nn2)c(C)c1Br	45*	-5	22	6	37	-8	34*
CCCN(CC(=O)Nc1ccccc1C)C(=O)c1ccc(N2CCCC(C)C2)c([N+](=O)[O-])c1 (stereo not given)	/	/	/	/	/	-8	/
COc1ccc(NC(=O)CSCC(=O)Nc2ccc(S(=O)(=O)N3CCOCC3)cc2)cc1	9	/	-1	/	6	-3	/
CN(C(=O)c1cccc(NC(=O)Cc2ccc(NC(=O)C3CCN(C(=O)C4CCCC4)CC3)cc2)c1)C1CCCC1	/	/	/	/	/	14	/
CCOc1ccc(C(=O)NCc2ccco2)cc1Cl	-9	1	-2	4	-8	1	/
O=C(Nc1nc2ccccc2n1Cc1ccc(Cl)cc1)c1ccco1	-18	24	-6	-9	6	6	/
Fc1ccc(NC(=S)Nc2ccccc2N2CCOCC2)cc1Cl	44*	-6	9	-2	32	-25	39*
O=C(Nc1ccc(C(=O)Oc2ccccc2)c(O)c1)c1ccccc1	-12	-12	-3	15	0	10	/
Cc1c(C(=O)N2CCOCC2)sc(NC(=O)CCl)c1C#N	-9	1	-19	-7	9	-25	/
O=C(CCc1nc(-c2ccccc2Cl)no1)Nc1cccnc1	15	4	-11	-1	9	-36	/
O=C(Nc1ccc([N+](=O)[O-])cc1)N1CCc2ccccc2C1	7	-2	-29	2	12	7	/
COc1ccccc1N=Cc1nc(-c2ccccc2)oc1OC(C)=O	52*	2	32	4	45	6	26
Cc1cccc(OCC(=O)Nc2ccc(NC(=O)c3ccco3)cc2)c1	-4	2	11	3	22	-6	/
Cc1ccc2c(c1)c1c(n2C)C(C(N)=O)CCC1 (stereo not given)	4	-18	-13	-14	15	/	/
Cc1cc(C)c(CSc2ncc(-c3ccc([N+](=O)[O-])cc3)[nH]2)c(C)c1	45*	-2	39	73*	43	-21	34*
COc1cc(C)ccc1OCc1cc(C(=O)N2CCC(c3ccc(F)cc3)C2)no1 (stereo not given)	41*	-8	19	14	33	-5	27*
SMILES	tim10-1 inh	Calb FLC	TIM10 inh	SKKanGAS inh	tim23-1 inh	PfHsp90 set2	tim10-1 conf
CC(=O)Nc1ncc(N=Nc2cccc(C(F)(F)F)c2)s1	12	3	-2	1	15	-23	/
N#Cc1nc(-c2ccco2)oc1N1CCc2ccccc2C1	44*	23	15	0	32	25	27
COc1ccc(C2=NN(C(N)=S)C(c3ccco3)C2)cc1 (stereo not given)	7	33	-4	-3	6	-15	/
O=C(c1cc(-c2ccc(O)cc2)on1)N1CCN(c2ccccc2)CC1	28	6	21	11	42	-6	/
CC1Cc2ccccc2N1C(=O)COC(=O)c1ccc(Cl)c(S(=O)(=O)N2CCOCC2)c1 (stereo not given)	11	/	17	/	19	7	/
OC(COCC(F)(F)C(F)(F)C(F)(F)C(F)F)Cn1c2ccc(Cl)cc2c2cc(Cl)ccc21 (stereo not given)	41*	-1	31	110*	24	-47	36*
CC1(C)CC(=O)C2=C(C1)OC1=C(C(=O)CC(C)(C)C1)C2c1ccc(O)c([N+](=O)[O-])c1	29	20	4	-11	25	-4	/
CCCOc1ccc(C(=O)N2CCN(c3ccc(N)cc3Cl)CC2)cc1	48*	-19	33	1	42	21	35*
CCOc1ccccc1NC1=C(Cl)C(=O)N(Cc2ccccc2)C1=O	44*	-11	24	32	-3	-8	21
COc1cc(C2SCC(=O)N2Cc2ccccc2)cc(OC)c1OC (stereo not given)	23	-7	18	0	25	9	/
O=[N+]([O-])c1ccc(SNc2ccccc2)c([N+](=O)[O-])c1	/	/	/	/	/	24	/
CC(C)OCCCn1c(-c2ccc(Br)cc2)c[nH]c1=S	43*	-39	39	-1	-5	-11	10
Cc1ccn2c(NCc3ccccc3)c(-c3cccs3)nc2c1	46*	25	29	0	46	13	30
CCc1ccc(C(=O)NNC(=O)c2cccc(N3C(=O)CCC3=O)c2)cc1	-4	2	8	9	8	15	/
C[C@@H](NC(=O)[C@@H]1Cc2ccccc2CN1C(=O)OC(C)(C)C)C(=O)NCc1ccco1	3	7	14	-1	2	21	/
COc1cc(OC)cc(C(=O)Nc2nc(-c3ccccc3)c(-c3ccccc3)o2)c1	44*	-19	21	90*	10	6	33*
Cc1ccc(-n2nnnc2CNC(=O)c2ccc([N+](=O)[O-])o2)cc1C	43*	36	32	-2	27	-14	31*
CCCCN(CC)c1nc(-c2ccncc2)nc2ccccc12	43*	-12	25	9	39	-65	15
COc1ccc(C(c2c(C)[nH]n(-c3ccccc3)c2=O)c2c(C)[nH]n(-c3ccccc3)c2=O)cc1OC	37	5	22	26	36	9	/
CCOC(=O)C1=CN(Cc2cccc(F)c2)S(=O)(=O)N(CC)C1c1ccc(Br)cc1F (stereo not given)	16	/	-12	/	34	24	/

Bioassay records: PubChem, several laboratories
